# Compound activity (PubChem BioAssay)
# BoNT A protease = blocks Botulinum neurotoxin A light chain protease; multiplex microsphere protease substrate cleavage, flow cytometry; inhibition, % at 10 µM; 0.17% of 360,000 active; AID 588499; further: plate controls were buffer without enzyme for full effect and enzyme alone for no effect
# Anthrax LF inh2 = inhibitors of Bacillus anthracis lethal factor protease. 0.12% of 360,000 active. P15917. multiplex microsphere protease cleavage assay, LF. inhibition, % at 10 µM; further: plate controls were buffer without enzyme for full effect and enzyme alone for no effect
# Target sequence (P15917 whole entry, looked up): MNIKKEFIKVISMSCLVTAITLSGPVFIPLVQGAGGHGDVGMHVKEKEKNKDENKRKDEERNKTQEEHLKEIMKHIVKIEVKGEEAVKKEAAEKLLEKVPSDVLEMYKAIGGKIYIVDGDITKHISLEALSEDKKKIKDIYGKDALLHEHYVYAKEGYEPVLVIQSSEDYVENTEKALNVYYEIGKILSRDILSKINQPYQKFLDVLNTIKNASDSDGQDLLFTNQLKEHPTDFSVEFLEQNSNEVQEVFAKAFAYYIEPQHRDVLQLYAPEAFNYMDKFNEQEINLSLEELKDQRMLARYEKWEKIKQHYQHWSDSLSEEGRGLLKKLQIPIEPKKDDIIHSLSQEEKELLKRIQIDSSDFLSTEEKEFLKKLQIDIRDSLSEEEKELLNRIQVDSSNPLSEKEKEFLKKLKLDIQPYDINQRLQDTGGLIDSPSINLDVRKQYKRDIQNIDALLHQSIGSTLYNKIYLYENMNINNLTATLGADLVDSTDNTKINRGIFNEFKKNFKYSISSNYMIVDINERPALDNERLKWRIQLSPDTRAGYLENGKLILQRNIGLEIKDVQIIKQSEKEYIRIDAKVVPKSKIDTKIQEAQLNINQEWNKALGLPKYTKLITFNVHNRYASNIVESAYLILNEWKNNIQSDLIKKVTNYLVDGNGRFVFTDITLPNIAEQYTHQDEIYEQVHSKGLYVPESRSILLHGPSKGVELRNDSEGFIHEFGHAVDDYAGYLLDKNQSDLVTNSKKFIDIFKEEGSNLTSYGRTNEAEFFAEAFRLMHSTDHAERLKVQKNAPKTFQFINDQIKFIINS
# 3CLpro inhibitor = SARS-CoV 3CLpro protease inhibition; AID 1706; recombinant SARS-CoV 3CLpro, quenched FRET peptide cleavage; 0.14% of 290,000 active; inhibition, % at 6 µM; P0C6X7; in the data active means inhibition above about 12%
# BoNT-F LC inh = BoNT F light chain protease inhibition; Multiplex microsphere protease cleavage assay, flow cytometry; inhibition, % at 10 µM; 0.22% of 360,000 active; AID 588497; in the data active means inhibition above about 35%, passing the limit was not always enough; inconclusive means no clear call, values can overlap the other calls; further: plate controls were buffer without enzyme for full effect and enzyme alone for no effect
# Bead autofluor = counter-screen for toxin protease inhibitors: compound fluorescence | compound autofluorescence counterscreen, microsphere flow cytometry; stronger effect = higher value | fluorescence intensity (concentration not given with the values) | 3.1% of 360,000 active | AID 624483; in the data active means fluorescence intensity above about 16000; inconclusive means no clear call, values can overlap the other calls
# CCHFV vOTU inh = blocks the CCHF virus ovarian tumor domain protease. 0.55% of 370,000 active. inhibition, % at 11.5 µM. CCHFV vOTU protease, Pep-AMC fluorescence; in the data active means inhibition above about 30%; further: 0% = vehicle wells with enzyme and 100% = no enzyme wells
# The depositor's hits bear a star; ? = inconclusive; nt = not tested or not shown. A selection: hits, their analogues and other compounds. The true share with any hit is near 3.9%. Unless noted, no stated cut-off is given here; in the data, active means inhibition above about 30%; inconclusive means no clear call, values can overlap the other calls; inactive means below that.
SMILES,BoNT A protease,Anthrax LF inh2,3CLpro inhibitor,BoNT-F LC inh,Bead autofluor,CCHFV vOTU inh
Cc1ccc(S(=O)(=O)N2C(c3ccc(Cl)c(Cl)c3)CC=C(C(=O)O)C2c2cccc(Cl)c2)cc1 (centres undefined),nt,nt,nt,nt,nt,-7
COc1ccc(NC(=O)NC2CCN(C(C)C)CC2)c(OC)c1,?,-6,-1,0,16455*,-1
COC[C@H]1CCCN1c1cccc2c1S(=O)(=O)N(C1CC1)CCCO2,nt,nt,nt,nt,nt,2
CCOC(=O)c1ccc2c(c1)N(CC(=O)N1CCCCC1)C(=O)C(C)(C)O2,0,3,3,2,4771,3
Cc1cccc(NC(=O)COc2ccccc2)c1,-11,-1,1,-14,26330*,2
Cc1cc(C)cc(OCC(=O)N2CCCCCC2)c1,?,-6,-3,5,22007*,-13
Cc1nc2nc(C)c(CCC(=O)NC(C)c3ccc4c(c3)OCCO4)c(C)n2n1 (centres undefined),0,2,-4,0,3157,20
O=C(Nc1cccc(C(F)(F)F)c1)c1cccn(Cc2ccc3c(c2)OC(F)(F)O3)c1=O,-2,0,-2,-2,20449*,6
CCCCNc1cccc2c1S(=O)(=O)N[C@@H](CC(C)C)CO2,nt,nt,nt,nt,nt,28
O=C(NNS(=O)(=O)c1ccc(Br)cc1)c1ccncc1,-2,-2,2,-2,20766*,-3
O=C(NCc1ccco1)C1CCCN(S(=O)(=O)c2ccc(F)cc2)C1 (centres undefined),nt,nt,nt,nt,nt,7
O=C(C1CCN(S(=O)(=O)c2cccs2)CC1)N1CCCCC1,nt,nt,-3,nt,nt,16
CCOc1ccc(NC(=O)Cn2cc(C(=O)c3ccco3)c3ccccc32)cc1,14,-14,4,11,16382*,-2
Cc1ccc(N2C(=O)C3ON(c4ccccc4)C(c4ccncc4)C3C2=O)c(C)c1 (centres undefined),0,-6,2,-2,4259,3
O=C(CSc1nnc(-c2ccc(S(=O)(=O)N3CCCC3)cc2)o1)NCc1ccco1,2,1,1,3,21711*,5
Cc1nc(Nc2ccccc2)[nH]c(=O)c1CCC(C)C,-1,-9,5,11,9772,5
COCc1[nH]nc2c1C(c1cccc(C(F)(F)F)c1)NC2=O (centres undefined),nt,nt,nt,nt,nt,-7
CCC(CC)NC(=O)COC(=O)c1ccc(OCC(=O)Nc2ccccc2OC)c(OC)c1,?,-2,8,7,21089*,-12
CCOC(=O)[C@]12CCCCC/C=C\1N(Cc1ccc(OC)cc1)C(=O)[C@H]2CC(=O)N1CCC(c2ccccc2)CC1,nt,nt,nt,nt,nt,22
O=c1c2cc(F)ccc2sn1-c1ccccc1,35*,4,nt,-4,2963,5
Cc1c(NC(=O)C2CCCN(S(=O)(=O)c3c(C(C)C)cc(C(C)C)cc3C(C)C)C2)c(=O)n(-c2ccccc2)n1C (centres undefined),nt,nt,nt,nt,nt,16
O=C(CSCc1cccc(Br)c1)N1CCOCC1,-2,-1,-2,-5,23815*,-6
Cc1nc2nc(C)c(CCC(=O)NCc3ccc4c(c3)OCO4)c(C)n2n1,?,-3,0,-10,17817*,-2
O=C(Nc1ccc(F)cc1)OCCN1C(=O)CCC12CCC(c1ccc(Cl)cc1)CC2 (centres undefined),nt,nt,nt,nt,nt,1
CC(C)CCNC(=O)C(=O)NC1CCCC1,0,-1,-4,0,2228,0
SMILES,BoNT A protease,Anthrax LF inh2,3CLpro inhibitor,BoNT-F LC inh,Bead autofluor,CCHFV vOTU inh
CCn1c(=O)c(C(C)=O)nc2ccccc21,2,0,-2,4,2869,13
COc1ccc(OC)c(-n2c(O)c(C=NCc3ccc4c(c3)OCO4)c(=O)[nH]c2=O)c1,-1,-1,3,-3,16727*,-2
COC(=O)c1ccc(N2CCC(c3cc(-c4ccc(OC)cc4)n[nH]3)CC2)c([N+](=O)[O-])c1,-2,-5,8,-6,23463*,1
CC(C)(C)c1csc(NC(=O)CSc2nc3ccccc3c(=O)[nH]2)n1,?,-1,5,4,19081*,29
CCN(CC)S(=O)(=O)c1cccc(NC(=O)C(=O)c2c(-c3ccccc3)cc3ccccn23)c1,-1,-8,9,-12,9940,2
CCCCCCCCNS(=O)(=O)CC1NCc2cc(F)ccc21 (centres undefined),nt,nt,nt,nt,nt,12
CCCC[C@H]1C2CC(OC(=O)Nc3ccc(C#N)cc3)C(C2)[C@H]2CCCCN21 (some centres undefined),nt,nt,nt,nt,nt,-5
Cc1cc(/C=C2\SC(=S)NC2=O)c(C)n1C1CC1,1,3,1,3,20502*,20
O=C(CSc1nnc(-c2ccc(Cl)cc2)n1-c1ccccc1)NN=Cc1c[nH]c2ccccc12,nt,nt,nt,nt,nt,17
N#Cc1cc(C#N)c(N2CCN(c3ccccn3)CC2)nc1N,-3,-5,0,-2,23218*,16
CC(C)OC(=O)[C@@H](Cc1ccccc1)N[C@H](/C=C/c1ccccc1)[C@@H](O)Cc1ccccc1,nt,nt,nt,nt,nt,25
Cc1cccc2[nH]c3c(N4CCC5(CC4)OCCO5)ncnc3c12,?,-4,4,-2,22045*,-40
COc1ccc(-c2[nH]nc3c2C(c2ccsc2)C(C#N)=C(N)O3)cc1 (centres undefined),-1,-4,4,-4,16667*,-1
O=C(CN1C(=O)COc2ccccc21)NCc1ccc(C(=O)O)cc1,1,1,-2,2,22844*,-4
CCOc1ccc(CCN2C(=O)CCC2(C)C(=O)NC(C)CC)cc1OCC (centres undefined),0,2,1,0,23716*,2
Nc1nnc(C(=O)c2ccccc2N)s1,-2,0,4,-3,21252*,nt
CC(C)CC(=O)NC(=S)Nc1cccc(NC(=O)c2ccccc2)c1,0,0,0,-2,2692,-7
O=C(NCc1ccco1)C1Cc2ccccc2CN1C(=O)c1ccco1 (centres undefined),0,-1,2,-5,4687,-3
O=C(c1cc(-c2cccs2)on1)N1CCN(c2ccc(F)cc2)CC1,-4,-6,4,-4,21562*,-4
Cc1cc(C)c2nc(-c3ccccn3)cc(C(=O)Nc3ccc(S(=O)(=O)Nc4cc(C)on4)cc3)c2c1,?,-7,2,-2,16205*,-5
Cc1ccc(NC(=O)C2CCN(S(C)(=O)=O)CC2)cc1,?,3,3,-9,22760*,10
CCOc1cc(NC(=S)NCCCN2CCOCC2)c(OCC)cc1NC(=O)CC(C)C,-1,-1,-2,-4,22374*,-1
Cc1ccccc1OCC(=O)N/N=C1\CCOc2c(C)cccc21,-1,0,1,0,20512*,2
O=C(NC1CCCCN(Cc2cccc(C(F)(F)F)c2)C1=O)c1ccc(Cl)cc1 (centres undefined),nt,nt,nt,nt,nt,12
CCc1cc(-c2n[nH]c(=S)n2C(C)c2ccccc2)cs1 (centres undefined),6,0,-2,5,21656*,-6
C/C(=C\C(=O)Nc1cc(C)on1)c1ccccc1,-1,-2,1,-3,22891*,2
Cc1ccc(NC(=O)CCS(=O)(=O)c2ccccc2)c(C)c1,nt,nt,nt,nt,nt,1
Nc1[nH]c(C(=O)c2ccccc2)c(-c2ccccc2C(F)(F)F)c1C(=O)c1c[nH]c2ccccc12,nt,nt,nt,nt,nt,11
CCc1cc2c(nc1CC)CCCN2S(=O)(=O)c1ccc(C#N)cc1,nt,nt,nt,nt,nt,-3
